Most compounds without a hit are left out; they make up all but 12% or so of the library.
Shiga inhibitor: Shiga toxin inhibition. inhibition, % at 38.7 µM. Vero cells, Shiga toxin protein synthesis inhibition reporter. AID 2315. actives 9.2% (n = 290,000); in the data active = inhibition mostly above about 28%, no sharp cut-off; inactive = mostly below about 43%
FMDV inh: blocks foot and mouth disease virus. FMDV antiviral cell-based qHTS. actives 1.2% (n = 410,000). AID 1159524. Potency, µM (series often up to 57.9 µM), most hits filed as inhibitors; calls by dose curve; tested in HEK293T cells; also: read-out not given here; nearly all actives have a fitted effect of over 45% in size
CHX counter: counter-screen hit for Shiga toxin inhibitors, cycloheximide; cell reporter, cycloheximide protein synthesis inhibition counterscreen; max response, %; actives 12% (n = 300,000); in the data active = max response mostly above about 13%, no sharp cut-off; inactive = mostly below about 14%; also: read at 38.3 µM for the half of the compounds with a filed dose
Sm TGR inh: blocks Schistosoma mansoni thioredoxin glutathione reductase | purified TGR, DTNB reduction, TNB absorbance 405 nm | Potency, µM (top dose mostly 114 µM), usual class: inhibitors | actives 3% (n = 360,000); active = well fitted inhibition curve with a large enough effect; inconclusive = small, poorly fitted or top-dose-only effect; inactive = no such curve, though single readings can be large or run the other way; also: nearly all actives have a fitted effect of over 60% in size
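Kinetic colorimetric format: TGR-catalysed, NADPH-driven DTNB reduction monitored via TNB absorbance. Enzyme dispensed at 20 nM; compound exposure 15 min at room temperature before reaction start.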
Large screens that a line does not name were inactive.

O=C1CCC(=O)N1OCCCOc1ccc2c(c1)CCC2	CHX counter 10.1
Cc1cccc(OCc2nc(CC(=O)Nc3ccc(Cl)cc3)cs2)c1	none (no result: Shiga inhibitor, CHX counter)
COc1ccc(-n2nc(C(=O)NCC(=O)N3CCC(C)CC3)c3ccccc3c2=O)cc1	Shiga inhibitor 47.8, CHX counter 32.7
CCC(=O)N1N=C(c2cccs2)CC1c1ccco1 (centres undefined)	Sm TGR inh inconclusive
CCCc1cc(C(=O)Nc2ccccc2SC)no1	Shiga inhibitor 87.6, CHX counter 62.0
CCCc1cc(C(=O)NCC(C)C)no1	Shiga inhibitor 117, CHX counter 33
CSc1ccc(C(=S)N2CCCC2)cc1	CHX counter 16
CCOc1ccc(Cn2nnc(C(=O)Nc3cccc(SC)c3)c2N)cc1	none (no result: Shiga inhibitor, CHX counter)
Cc1ccc(S(=O)(=O)c2nc(-c3cccs3)oc2SCc2ccc(F)cc2)cc1	none (no result: Shiga inhibitor, CHX counter)
C/C(CS(=O)(=O)c1ccccc1)=N\O	none (no result: Sm TGR inh)
O=C(COC(=O)COc1cccc2ccccc12)NCC(F)(F)F	none
Cc1ccc(C(=O)Nc2nc(=O)n(C(=O)C3CC3)s2)cc1	CHX counter 15.8
O=C(CCSc1ccc(Br)cc1)c1ccc(O)cc1	Sm TGR inh 2.5µM
COc1ccc(N2CCN(S(=O)(=O)c3ccc(F)c(C(=O)Nc4ccccc4Cl)c3)CC2)cc1	FMDV inh inconclusive (no result: Shiga inhibitor, CHX counter)
CCOC(=O)Cc1csc(NC(=O)Nc2ccc(Cl)cc2)n1	FMDV inh inconclusive
CC(=NNC(=O)c1ccncc1)c1ccccc1O	none (no result: Shiga inhibitor, CHX counter, Sm TGR inh)
COc1ccc(NC(=O)[C@H](Cc2c[nH]c3ccccc23)NC(=O)[C@@H]2Cc3ccccc3CN2)cc1	CHX counter 19
CCCC12CN3CC(C)(CN(C1)C3c1cn(CC)c3ccccc13)C2=O (centres undefined)	none (no result: Shiga inhibitor, CHX counter)
Cc1ccc(C(=O)OCC(=O)c2ccc(Cl)s2)s1	Shiga inhibitor 83, CHX counter 53
O=C(c1ccccc1)N1N=C(c2ccco2)CC1c1cccs1 (centres undefined)	Sm TGR inh 35.5µM
C/C(=N\NC(=O)OC(C)(C)C)c1ccccc1Br	Shiga inhibitor 62.8, CHX counter 59.2
Cc1ccc(-n2nc(CO)c(C(=O)NCCCCc3ccccc3)n2)cc1C	none (no result: Shiga inhibitor, CHX counter)
CCN1CCN(/C=N/c2nc3c(s2)CCCC3)CC1	CHX counter 19 (no result: FMDV inh)
S=C(c1ccc(N2CCCC2)c(Br)c1)N1CCCCC1	CHX counter 12
Cc1ccc(S(=O)(=O)CC(=O)Nc2sc3c(c2C#N)CCCC3)cc1	none (no result: Shiga inhibitor, CHX counter)
Cc1ccc(CN(Cc2cc3cc4c(cc3[nH]c2=O)OCCO4)Cc2nnnn2Cc2ccco2)cc1	Sm TGR inh 11µM
CCOc1ccc(C2c3[nH]c4ccccc4c3CCN2C(=O)Cc2cccc(OCC)c2OCC)cc1 (centres undefined)	none (no result: Shiga inhibitor, CHX counter)
CS(=O)(=O)Nc1cccc(C2=NN(C(=O)c3ccccc3)C(c3cccs3)C2)c1 (centres undefined)	none
CCN(CC)S(=O)(=O)c1cccc(C(=O)N[C@H](C(=O)OCC(=O)Nc2ccccc2)C(C)C)c1	CHX counter 15
S=C(Nc1ccccc1)N1CCCCC1	none
CCOC(=O)CCN(SN(C)C(=O)Oc1cccc2c1OC(C)(C)C2)C(C)C	none (no result: FMDV inh, Sm TGR inh)
CN(C)CCCN(Cc1cc2cc3c(cc2[nH]c1=O)OCO3)C(=S)Nc1ccccc1	Shiga inhibitor 31 (no result: Sm TGR inh)
CCOc1ccc(CCNC(=O)c2cn(-c3ccc(OC)cc3)c(=O)c3ccccc23)cc1OCC	none (no result: Shiga inhibitor, CHX counter)
COc1ccccc1CNC(=O)Cn1ncc2c(C)n(Cc3ccccc3Cl)c(C)c2c1=O	Sm TGR inh inconclusive (no result: Shiga inhibitor, CHX counter)
C/C(=N\Nc1ccc(F)cc1)c1ccncc1	CHX counter 24.1
CC(=O)OC1CC[C@@]2(C)C3CC(=O)[C@]4(C)C(C(C)=O)=CCC4C3CC[C@H]2C1 (some centres undefined)	none (no result: Shiga inhibitor, CHX counter, Sm TGR inh)
CCCc1cc(=O)[nH]c2nnc(SCC(=O)Nc3ccc(OC)cc3)n12	none (no result: Shiga inhibitor, CHX counter)
N#Cc1ccc(-n2nccc2-c2cnc3n(c2=O)CCS3)cc1	CHX counter 26
COc1ccc(NC(=S)Nc2ccc3nc(C)c(C)nc3c2)cc1	Sm TGR inh 22.4µM
CCCCC(=O)c1ccc(O)cc1	CHX counter 15 (no result: FMDV inh)
CCC(C)NC(=O)c1sc2nc(C)c(C(=O)Nc3ccc(C)cc3C)c(-c3ccc(Br)cc3)c2c1N (centres undefined)	none (no result: Shiga inhibitor, CHX counter)
Cc1cc(-c2ccccc2)n(-c2ccccc2)n1	Shiga inhibitor 93.9, CHX counter 40.1, Sm TGR inh inconclusive
C/C(=N\NC1=NCCN1)c1ccc(Cl)cc1	none
Cc1cccc(C)c1-n1ncc(C(=O)O)c1C1CCN(C(=O)OC(C)(C)C)CC1	none (no result: Shiga inhibitor, CHX counter)
c1cnc(SCCOc2ccc3c(c2)CCC3)nc1	Shiga inhibitor 75.3, CHX counter 35.9
CC(=O)c1ccc(-c2nnc(CCC(=O)N3CCCC(C(=O)CC(C)C)C3)o2)s1 (centres undefined)	Shiga inhibitor 80, CHX counter 34, Sm TGR inh inconclusive
CC(=O)c1ccc(NC(=O)NC2CCCc3ccccc32)cc1 (centres undefined)	none
CCc1ccc(NC(=O)Cn2c(=O)n(CCCCC(=O)NCCc3ccc(Cl)cc3)c(=O)c3ccccc32)cc1	none (no result: Shiga inhibitor, CHX counter)
O=C(Nc1ccccc1)N(Cc1cccs1)c1ccc(F)cc1	none (no result: Shiga inhibitor, CHX counter)
O=C(NC(=S)NCCC1=CCCCC1)c1ccco1	Shiga inhibitor 107, CHX counter 37
CCN(CC)S(=O)(=O)c1cccc(C(=O)N[C@H](C(=O)OCC(N)=O)C(C)C)c1	none
O=C1OC(Nc2ccc3ncccc3c2)c2ccccc21 (centres undefined)	Shiga inhibitor 54, CHX counter 27 (no result: FMDV inh)
COc1ccccc1CN(Cc1cc2c(C)ccc(C)c2[nH]c1=O)Cc1nnnn1Cc1ccco1	Sm TGR inh 45µM
Cc1ccc(NC(=O)CCN2C(=O)C3C4CCC(C4)C3C2=O)cc1Cl (centres undefined)	CHX counter 25
C=CCn1c(SCC(=O)NCc2ccco2)nc2sc3c(c2c1=O)CCCC3	none
O=C(NCc1ccon1)C1CCC(=O)N(Cc2cccc(C(F)(F)F)c2)C1 (centres undefined)	CHX counter 20.2
COc1cccc(-c2csc(NC(=O)Nc3ccccc3)n2)c1	Shiga inhibitor 57, FMDV inh 25µM, CHX counter 14
CC(=O)OC1CCC2(C)C(CCC3C4CC=C(C(C)=O)C4(C)OC(=O)CC32)C1 (centres undefined)	FMDV inh 13µM (no result: Shiga inhibitor, CHX counter, Sm TGR inh)
COc1ccc(CCNc2ncnc3[nH]ncc23)cc1OC	FMDV inh 18µM
O=C(CCC1N=C2c3ccccc3N=C(SCC(=O)Nc3ccccc3F)N2C1=O)NCc1ccco1 (centres undefined)	none (no result: Shiga inhibitor, CHX counter)
C/C(=N\NC(=O)c1ccccc1)c1ccccc1Br	Shiga inhibitor 66.9, CHX counter 58.1
Cc1ccc(C)c(NC(=O)Cn2c(=O)n(Cc3ccco3)c(=O)c3oc4ccccc4c32)c1	none (no result: Shiga inhibitor, CHX counter)
CCOP(=O)(OCC)/C(C#N)=C/c1ccc([N+](=O)[O-])cc1	none
CC1=C(c2ccc(C)c(C)c2)S(=O)(=O)N=C1N1CCC(C(=O)N2CCC(C)CC2)CC1	none (no result: Shiga inhibitor, CHX counter)
CCC(=O)Nc1ccc2oc(-c3cccc(C)c3)nc2c1	Shiga inhibitor active, CHX counter 35
CC(O)CNc1nc2sc3c(c2c(=O)n1Cc1ccco1)CCCCC3 (centres undefined)	Shiga inhibitor 36, CHX counter 25

Source: PubChem BioAssay
